Our source for the max activity values is PubChem BioAssay AID1259418 (Broad Institute, 2018).

Out of some 3,400 compounds screened, about 840 (25%) were called active. Another 11% or so got no clear call; they are omitted.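 Rule for the calls: active = fitted half-maximal concentration of signal decrease at or below twice the sample's top tested concentration; inconclusive = flat curve between -70 and -30 percent, or poor fit; inactive = flat within 30 percent, signal rise, or potency above limit.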 A selection follows. Results with a measured potency or affinity are listed apart.

This assay can be described thus: T. gondii growth inhibition with IFN-gamma, dose response, cell-based, ME49Luc, HeLa, luciferase, 72 h (AID 1259418). As to conditions: T. gondii ME49Luc in IFN-y HeLa, stronger effect = lower value, -100% = high-dose IFN-γ control wells; at 19.5 µM unless noted.
As to `O=C(COc1ccc(F)cc1)Nc1ccc2c(c1)CCC(=O)N2`, the max activity was -4.48% [at 1.35 µM] (inactive).

On to `Cc1cccc(C(=O)Nc2ccc(-c3nc(-c4ccccc4)co3)cc2)c1`, for which the max activity is 70.1% (inactive).

For `COc1ccc(-c2nc(Cn3nnc(-c4nc(-c5ccc(SC)cc5)no4)c3C)c(C)o2)cc1`, the max activity was -6.45% [at 5 µM] (inactive).

Regarding `O=S(=O)(c1ccccc1F)N1CC[C@H]2[C@H](CO)Nc3ccc(C4=CCCCC4)cc3[C@H]21`, the max activity was 39.3% [at 10 µM] (inactive).

Consider `O=S(=O)(c1ccccc1F)N1CC[C@@H]2[C@H](CO)Nc3ccc(C4=CCCCC4)cc3[C@@H]21`, for which the max activity was 7.48% [at 10 µM] (inactive).

Turning to `COc1ccccc1S(=O)(=O)N1CC[C@H]2[C@H](CO)Nc3ccc(-c4ccc(C#N)cc4)cc3[C@H]21`, the max activity was 23% [at 21 µM] (inactive).

With `O=S(=O)(c1ccccc1F)N1CC[C@@H]2[C@@H](CO)Nc3ccc(C4=CCCCC4)cc3[C@@H]21`, the max activity was 37.4% [at 10 µM] (inactive).

In the case of `Cc1cccc(S(=O)(=O)N2CC[C@@H]3[C@H](CO)Nc4ccc(-c5ccccc5F)cc4[C@@H]32)c1`, the max activity is 25.7% [at 10 µM] (inactive).

Turning to `CC(=O)NCC(=O)N1CCC2(CC1)CC(c1ccccc1)C(=O)N2` (stereo unspecified), the max activity was 28.8% (inactive).

In the case of `COc1ccc(NC(=O)Nc2ccc(-c3nc(-c4cc(C)ccc4C)co3)cc2)c(OC)c1`, the max activity is 9.16% [at 5 µM] (inactive).

As for `CS(=O)(=O)NCc1cnc2n1CCN(Cc1cccs1)CC2`, the max activity is 48.8% (inactive).

Take `CCN1C(=O)CCc2cc(NC(=O)Cc3ccccc3Cl)ccc21`: the max activity is -5.27% [at 0.16 µM] (inactive).

As to `COc1ccc(-c2nc(NCCC3=CCCCC3)c3ccccc3n2)cc1`, the max activity is -27.2% [at 1.35 µM] (inactive).

Regarding `CN1[C@@H]2Cn3c(ccc(/C=C/c4ccccc4)c3=O)[C@H]1[C@@H](C(=O)NC1Cc3ccccc3C1)[C@@H]2CO`, the max activity is 15.2% [at 5 µM] (inactive).

Take `Cc1ccc2c(c1C)-n1cccc1C1(CCN(C(=O)c3ccco3)CC1)N2`: the max activity was 10.9% [at 0.16 µM] (inactive).

Turning to `Cc1oc(-c2ccccc2)nc1CSc1nc2c(c(=O)[nH]1)CN(Cc1ccc(Cl)cc1)CC2`, the max activity is 14.5% [at 0.16 µM] (inactive).

As to `COc1ccc(CN2CCc3nc(SCc4nc(-c5ccc(C)cc5)oc4C)[nH]c(=O)c3C2)cc1`, the max activity was 16.3% (inactive).

Turning to `Cc1ccc(-c2nc(CSc3nc4c(c(=O)[nH]3)CN(Cc3ccc(F)cc3)CC4)c(C)o2)cc1`, the max activity was 26% [at 0.16 µM] (inactive).

On to `Cc1ccc(-c2nc(CSc3nc4c(c(=O)[nH]3)CN(Cc3ccccc3)CC4)c(C)o2)cc1`, for which the max activity was -18% [at 0.68 µM] (inactive).

For `Cc1nc(-c2ccc(F)cc2)sc1-c1ccc(SCCN2CCOCC2)nn1`, the max activity is 231% (inactive).

With `O=C(Nc1ccc(F)cc1)Nc1ccc(-c2nc(-c3cccc(Br)c3)co2)cc1`, the max activity was 4.84% [at 10 µM] (inactive).

Take `COc1ccc(-c2nc(N3CCCC(C)C3)c3ccccc3n2)cc1` (stereo unspecified): the max activity is 20.4% [at 1.35 µM] (inactive).

Regarding `O=C(CCC1N=C2c3ccccc3N=C(SCc3cc(=O)n4ccccc4n3)N2C1=O)NCc1ccc2c(c1)OCO2` (stereo unspecified), the max activity is 14.1% [at 0.35 µM] (inactive).

Regarding `Cc1ccc(CSC2=Nc3ccccc3C3=NC(CC(=O)NCc4cccs4)C(=O)N23)c(C)c1` (stereo unspecified), the max activity was 21.5% [at 0.68 µM] (inactive).

In the case of `CCOC(=O)CSC1=Nc2ccccc2C2=NC(CCC(=O)NCc3cccs3)C(=O)N12` (stereo unspecified), the max activity was 13.6% [at 10 µM] (inactive).

For `COc1ccccc1CNC(=O)CC1N=C2c3ccccc3N=C(SCc3ccc(F)cc3)N2C1=O` (stereo unspecified), the max activity is 11.2% [at 10 µM] (inactive).

With `O=C(CCC1N=C2c3ccccc3N=C(SCc3cc(=O)n4ccccc4n3)N2C1=O)NCc1cccs1` (stereo unspecified), the max activity was 13.4% [at 0.16 µM] (inactive).

Turning to `O=C(CC1N=C2c3ccccc3N=C(SCc3cc(=O)n4cc(Cl)ccc4n3)N2C1=O)NCc1cccs1` (stereo unspecified), the max activity was 41.3% [at 0.35 µM] (inactive).

Take `Cc1c(Cl)cccc1NC(=O)CN1CCC2(CC1)N=C(c1ccc(F)cc1)C(=O)N2`: the max activity was -21.7% [at 1.35 µM] (inactive).

Regarding `Cc1ccc(CC(=O)Nc2ccc(-c3nc(-c4ccc(C)cc4)co3)cc2)cc1`, the max activity was 19.1% [at 10 µM] (inactive).

As to `Cc1oc(-c2ccccc2)nc1Cn1nnc(-c2nc(-c3ccc(Cl)c(F)c3)no2)c1C`, the max activity was 7.02% (inactive).

For the molecule `Cc1cccc(C2=NC3(CCN(CC(=O)Nc4ccc(C)c(F)c4)CC3)NC2=O)c1`, the max activity was -23% (inactive).

In the case of `N#Cc1c(N2C[C@@H]3NCCO[C@H]3C2)c(F)cc2c(=O)c(C(=O)O)cn(C3CC3)c12`, the max activity was 13.7% (inactive).

As for `COC(=O)Cn1cc(CN2CCCC2c2cc(C(C)C)on2)c2cc(OC)ccc21` (stereo unspecified), the max activity is 14.7% (inactive).

For the molecule `COc1ccc2c(c1)NC1(CCN(C(=O)Cc3ccc(C)cc3)CC1)c1cccn1-2`, the max activity was 5.57% [at 0.35 µM] (inactive).

Take `CCCCc1ccc(Nc2ncnc3c2cnn3-c2ccc(Cl)cc2)cc1`: the max activity is -18.1% [at 5 µM] (inactive).

In the case of `Cc1cccc(-c2nc(CN3CCc4c(sc5c4CCCC5)C3c3ccccc3)c(C)o2)c1` (stereo unspecified), the max activity was 18.5% (inactive).

Consider `O=C(CCC1N=C2c3ccccc3N=C(SCc3ccc(F)cc3)N2C1=O)NCc1cccs1` (stereo unspecified), for which the max activity was 11.9% [at 1.35 µM] (inactive).

Regarding `O=C(CCC1N=C2c3ccccc3N=C(SCc3ccccc3F)N2C1=O)NCc1ccc2c(c1)OCO2` (stereo unspecified), the max activity is 17.7% [at 0.16 µM] (inactive).

Take `O=C(CCC1N=C2c3ccccc3N=C(SCc3ccc(Cl)cc3)N2C1=O)NCc1ccc2c(c1)OCO2` (stereo unspecified): the max activity is -24.4% [at 0.35 µM] (inactive).

Take `Cc1ccc(CSC2=Nc3ccccc3C3=NC(CC(=O)NCc4cccs4)C(=O)N23)cc1` (stereo unspecified): the max activity was 21.6% [at 2.6 µM] (inactive).

With `O=C(CC1N=C2c3ccccc3N=C(SCc3ccc(Cl)cc3)N2C1=O)NC1CCCCC1` (stereo unspecified), the max activity was -16.8% [at 0.35 µM] (inactive).

Take `Cc1ccc2c(c1)cc(S(=O)(=O)c1ccccc1)c(=O)n2CC(=O)NC1CCCC1`: the max activity was -10.6% [at 0.35 µM] (inactive).

Take `COc1ccc(CNC(=O)Nc2ccc(-c3nc(-c4ccccc4)co3)cc2)cc1`: the max activity was 134% (inactive).

Regarding `O=C(Cc1ccccc1)N1CCC2(CC1)Nc1cc(F)ccc1-n1cccc12`, the max activity was 8.98% [at 0.68 µM] (inactive).

As for `COc1ccccc1CNC(=O)CCC1N=C2c3ccccc3N=C(SCC#N)N2C1=O` (stereo unspecified), the max activity is 14.4% [at 1.35 µM] (inactive).

On to `C=CCNc1ncnc2c1cnn2-c1ccc(Cl)cc1`, for which the max activity was 134% [at 0.35 µM] (inactive).

For the molecule `CCOC(=O)CC(=O)Nc1ccc(-c2nc(-c3cc(C)ccc3C)co2)cc1`, the max activity was -6.71% [at 0.35 µM] (inactive).

With `CCC(C(=O)N1CCC2(CC1)Nc1ccc(C)c(C)c1-n1cccc12)c1ccccc1` (stereo unspecified), the max activity was 8.62% [at 2.6 µM] (inactive).

On to `CCOC(=O)C1CCN(C(=O)Cn2cccc2-c2nc(-c3ccc(C)cc3)cs2)CC1`, for which the max activity was 11.7% (inactive).

Take `CCN1CCCC1CNC(=O)Cn1cccc1-c1nc(-c2ccccc2)cs1` (stereo unspecified): the max activity is -11% (inactive).

As for `Cc1ccc(-c2csc(-c3cccn3CC(=O)N3CCC(N4CCCCC4)CC3)n2)cc1`, the max activity is 6.16% [at 0.16 µM] (inactive).

As to `CCOC(=O)C1CCCN(C(=O)Cn2cccc2-c2nc(-c3ccc(C)cc3)cs2)C1` (stereo unspecified), the max activity is -28.8% (inactive).

As to `COCCN1CCc2nc(SCc3nc(-c4ccc(OC)c(OC)c4)oc3C)[nH]c(=O)c2C1`, the max activity is 34.3% [at 10 µM] (inactive).

With `CN1C(=O)CCc2cc(NC(=O)c3cccs3)ccc21`, the max activity is 71.4% (inactive).

With `Cc1ccc(C)c(NC(=O)N2CCN(Cc3nc(-c4ccccc4C)oc3C)CC2)c1`, the max activity was 4.41% [at 2.6 µM] (inactive).

For the molecule `COc1cccc(C(=O)Nc2ccc(-c3nc(-c4cc(C)ccc4C)co3)cc2)c1`, the max activity was 7.15% [at 0.16 µM] (inactive).

For the molecule `Cc1nnc(N2C[C@@H](Oc3ncccc3F)[C@@H]3OCCC[C@@H]32)s1`, the max activity was 9.8% (inactive).

Regarding `COc1ccc(-c2nc3c(s2)CN(S(=O)(=O)c2ccc(OC)cc2)CC3)cc1`, the max activity is 12.4% (inactive).

Take `COc1ccc(-c2nc3c(s2)CN(S(=O)(=O)c2ccc(C)cc2)CC3)cc1`: the max activity was 9.64% [at 10 µM] (inactive).

With `COc1ccc(S(=O)(=O)N2CCc3nc(-c4ccc(C)cc4)sc3C2)cc1`, the max activity is -4.65% [at 2.6 µM] (inactive).

As for `COc1cccc(-c2nc3c(s2)CN(S(=O)(=O)c2ccc(C)c(C)c2)CC3)c1`, the max activity is -17.2% [at 10 µM] (inactive).

On to `Cc1ccc(C)c(-c2coc(-c3ccc(NC(=O)COc4ccc(F)cc4)cc3)n2)c1`, for which the max activity was 15.1% (inactive).

For `N#Cc1ccc(S(=O)(=O)N2CCC(N3CCOCC3)CC2)cc1`, the max activity was -17.4% [at 0.35 µM] (inactive).

For the molecule `CCc1ccccc1NC(=O)CN1CCC2(CC1)N=C(c1ccc(Cl)cc1)C(=O)N2`, the max activity is 13% (inactive).

In the case of `Cc1nc(-c2ccc(F)cc2)sc1-c1ccc(SCc2ccc(C(F)(F)F)cc2)nn1`, the max activity was 6.62% [at 0.68 µM] (inactive).

With `COc1ccccc1NC(=O)CN1CCC2(CC1)N=C(c1ccc(F)cc1)C(=O)N2`, the max activity is 11.3% (inactive).

In the case of `Cc1oc(-c2ccccc2)nc1CN(c1ccccc1)S(=O)(=O)c1cccs1`, the max activity is 8.04% [at 0.68 µM] (inactive).

For `Cc1ccc(N(Cc2nc(-c3ccc(OC(C)C)cc3)oc2C)S(=O)(=O)c2cccs2)cc1`, the max activity is -11.4% [at 0.68 µM] (inactive).

In the case of `Cc1ccc(-c2nc(CN(c3ccc(C)cc3)S(=O)(=O)c3cccs3)c(C)o2)cc1`, the max activity is 12.6% [at 0.16 µM] (inactive).

For `COc1ccccc1-c1nc(CSc2nc3c(c(=O)[nH]2)CN(Cc2ccc(F)cc2)CC3)c(C)o1`, the max activity was 38.6% [at 5 µM] (inactive).
